Screens deposited in PubChem BioAssay by National Center for Advancing Translational Sciences (NCATS).
Compounds with a hit are over-represented: about 19% of the library has one in this group of screens.
HT1080NT lethal: kills 2HG-producing HT-1080-NT fibrosarcoma cells | 360,000 compounds, 1.6% hits | HT-1080-NT fibrosarcoma viability, CellTiter-Glo ATP luminescence, 48 h | Potency, µM (top dose mostly 46.1 µM), for inactives: at the top dose activity, negative = less viability, most hits filed as cytotoxic | AID 686970;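 further: NT is the 2HG producing partner of a matched IDH1 knockdown line; potency means the concentration at half of the fitted maximal effect; 0% = DMSO-treated cells and -100% = media-only wells without cells; nearly all actives have a fitted effect of over 55% in size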
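Luminescent CellTiter-Glo readout after 48 hours of compound exposure at 37 degrees C defined viability of HT-1080-NT cells. Activity was normalized to DMSO wells and cell-free media wells; concentration-response curves were fitted and assigned curve classes.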
DT40 TDP1 CPT: DT40-hTDP1 cell growth loss with CPT. chicken DT40 Tdp1-/-;hTDP1 cells + 20 nM CPT, ATP luminescence, 48 h. 420,000 compounds, 12% hits. Potency, µM (top dose mostly 46.2 µM), inactives show at the top dose activity change, negative = growth inhibition, hits mostly inhibitors; further: potency means the concentration at half of the fitted maximal effect; nearly all actives have a fitted effect of over 55% in size
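Chicken DT40 Tdp1-/- cells complemented with human TDP1, 400 cells/well, exposed to compounds plus 20 nM camptothecin for at least 48 h at 37 C; viability read as ATP content by CellTiter-Glo luminescence.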
TDP1 cell noCPT: qHTS for Inhibitors of human tyrosyl-DNA phosphodiesterase 1 (TDP1): qHTS in cells in absence of CPT. Potency, µM (top dose mostly 46.2 µM), for inactives: top-dose activity change, negative = growth inhibition, most hits filed as inhibitors. DT40 Tdp1-/- hTDP1 cells, no CPT, ATP luminescence, 48 h. 420,000 compounds, 15% hits; further: potency means the concentration at half of the fitted maximal effect; nearly all actives have a fitted effect of over 55% in size
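Seeded 400 DT40-hTDP1 cells/well (vehicle DMSO, no 20 nM CPT); pinned compounds; ≥48 hr at 37 °C; CellTiter-Glo luminescence as viability measure.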
HT1080 IDH1KD tx: toxicity to HT-1080 IDH1 knockdown cells (counter line). 360,000 compounds, 2% hits. HT-1080 IDH1 knockdown viability, ATP luminescence, 48 h. Potency, µM (series often up to 46.1 µM), without a hit: at the highest dose activity, negative = toxicity, usual class: cytotoxic;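 further: potency means the concentration at half of the fitted maximal effect; 0% = DMSO wells and -100% = cell-free medium wells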
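IDH1KD HT-1080 cells, 750/well, RPMI + 5% FBS; compound pinned after 2 h settling; 48 h, 37 °C; CellTiter-Glo luminescence; % activity normalised to DMSO and no-cell wells; curves fitted, classed by r2 and efficacy.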
IL1B secr inh: inflammasome signaling inhibition, IL-1 beta readout; THP-1 LPS/ATP IL-1B secretion, AlphaLISA, 16 h; active compounds read low; activity change, % at 57.5 µM; 360,000 compounds, 4.7% hits; AID 743279; in the data active means activity change below about -50%; inconclusive means mostly about -30% to -49%
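THP-1 cells pretreated 1 hr with compounds (up to 57.5 uM final), then stimulated with LPS (250 ng/mL final) plus ATP (1.25 mM final); secreted IL-1B measured by AlphaLISA after 16 hr, decreased signal indicating inhibition.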
An asterisk follows results filed as active; i = inactive; ? = inconclusive; . = no result given; [ ] = remark or other dose. Unless noted, the call rests on the fitted dose curve; in most records, active means well fitted curve in the direction sought with a large enough effect; inconclusive means small, poorly fitted or top-dose-only effect, or another doubt; inactive means no such curve, though single readings can be large; an effect the other way counts as inactive or inconclusive. Unless noted, on the % scale 0 is the no-effect control and ±100 the full control effect.

SMILES | HT1080NT lethal | DT40 TDP1 CPT | TDP1 cell noCPT | HT1080 IDH1KD tx | IL1B secr inh
O=C(c1ccco1)n1nc(-c2cccnc2)nc1NCc1ccco1 | 0% | ? | 23µM* | -1% | 6
COc1ccc(OC)c(NC(=O)c2cccc(NC(=O)c3ccccc3C(=O)O)c2)c1 | 17% | 10% | 18% | 20% | 0
O=C(NCc1ccncc1)C1Cc2c(-c3ccccc3Oc3ccccc3)ccnc2O1 (stereo not given) | ? | 13µM* | 16µM* | -3% | -59*
COc1ccc2[nH]c3c(c2c1)CCN1C(=O)C(CC(=O)NC(C)(C)C)C[C@H](C(=O)N(C(C)C)C(C)C)[C@@]31C (stereo not given in full) | 1% | ? | ? | -5% | -11
CCOc1c(Cl)cc(/C=C/C(=O)N(CC)CC(=O)NCc2cccs2)cc1OC | 0% | ? | ? | 5% | -10
CC(=O)Oc1cc(C(=O)OCC(=O)NC23CC4CC(CC(C4)C2)C3)cc(OC(C)=O)c1OC(C)=O | -27% | 5.8µM* | ? | ? | 124
Cc1ccc2scc(N3CCCC(C)C3)c(=O)c2c1 (stereo not given) | . | -17% | -19% | . | .
CC(C)(C)C1CCC2(CC1)C(C#N)=C(SCC(=O)Nc1ccccc1)NC(=O)C2C#N (stereo not given) | 15µM* | 16µM* | ? | ? | -13
COc1ccc(C2=NS(=O)(=O)N(C)C(C(=O)Nc3cc(OC)c(OC)c(OC)c3)=C2)cc1 | -19% | 12µM* | 15µM* | 0% | -25
Cc1ccc(Nc2nc(-c3ccc(O)c(O)c3)cs2)nc1 | ? | 1µM* | 1.3µM* | 23µM* | -77*
CC1(C(=O)Nc2ccc(Cl)c(Cl)c2)CCN1C(=O)CC(c1ccccc1)c1ccccc1 (stereo not given) | ? | 18µM* | 23µM* | ? | -9
Cc1ccc(NC2=CC(=O)CC(C)(C)C2)c(N)c1 | -5% | -7% | -26% | -4% | -3
C[C@H]1CN([C@@H](C)CO)C(=O)c2cccc(NC(=O)C3CC3)c2O[C@H]1CN(C)Cc1ccc(C(F)(F)F)cc1 | -3% | -28% | ? | -5% | -3
COC(=O)C1C(=O)N(S(=O)(=O)c2ccc([N+](=O)[O-])cc2)c2ccccc21 (stereo not given) | -4% | 10% | 5% | 0% | -13
CCN(CC)CCN(C(=O)CCS(=O)(=O)c1ccccc1)c1nc2cc(OC)c(OC)cc2s1 | 6% | ? | ? | 13% | 8
Cc1cccc(C(=O)NCC2Cc3cc(F)cc(-c4cnccn4)c3O2)n1 (stereo not given) | . | 3%[9.04 µM] | ? | . | .
Cc1ccn2c(C(=O)CSc3ccccc3)c(C)nc2c1 | 15% | 8.2µM* | 8.2µM* | -1% | -8
CC1=C(C(=O)c2ccccc2)C(c2ccc(OC(F)F)cc2)NC(=S)N1 (stereo not given) | ? | ? | ? | 15µM* | ?
CCc1nc2ccccc2n1CCCCOc1cccc(C)c1 | . | ? | 23µM* | . | .
Cn1nc(C(=O)NCC(=O)Nc2ccc(F)c(F)c2)ccc1=O | -2% | -8% | 2% | -3% | 16
O=c1c2cc(N3CCOCC3)ccc2[nH]c(=S)n1Cc1ccco1 | ? | ? | 21µM* | ? | 10
COC(=O)c1c(SCC(=O)NC2CCCCC2)[nH]c2ccccc2c1=O | 8% | 14% | ? | -7% | 10
CSc1ccc(CN(C)C(=O)c2ccc(S(=O)(=O)Nc3c(C)n(C)n(-c4ccccc4)c3=O)cc2)cc1 | -1% | ? | -12% | 4% | -5
CC(C)[C@@H]1Cc2[nH]c(=O)[nH]c(=O)c2[C@H](C)O1 | 16% | 8% | -20% | 13% | -9
CCCC(=O)Nc1cc(-c2nc3cccnc3s2)ccc1C | . | -9% | -24% | . | .
SMILES | HT1080NT lethal | DT40 TDP1 CPT | TDP1 cell noCPT | HT1080 IDH1KD tx | IL1B secr inh
Nc1n[nH]c(N)c1N=Nc1ccccc1F | 18% | 8% | -1% | 10% | -21
Cc1cccc2cc(CN(Cc3cccs3)Cc3nnnn3Cc3ccccc3)c(=O)[nH]c12 | ? | ? | 23µM* | 0% | -50*
CCOC(=O)C1CCN(C(=O)c2ccc3c(=O)n4nc(Nc5cc(C)ccc5C)sc4nc3c2)CC1 | -21% | 9.2µM* | 18µM* | -19% | 33
Cc1cc(C)c(Cn2c3ccccc3c3cnn(CC(=O)NCCCc4ccccc4)c(=O)c32)c(C)c1 | . | 18µM* | 21µM* | . | .
COc1cccc(CNC(=O)C2CCCN(C(=O)c3ccc(Cl)cc3)C2)c1 (stereo not given) | 1%[9.24 µM] | -25% | ? | 1% | 10
O=C(Oc1ccc(=O)[nH]n1)c1ccccc1 | -1% | -17% | -3% | 12% | 10
CC/C(=N\N=C1\SC(C)C(=O)N1Cc1ccco1)c1ccccc1 (stereo not given) | -1% | ? | ? | 0% | 9
CCOC(=O)c1cnc(-n2nc(C)cc2C)nc1Nc1ccc(OC)cc1 | 0% | 8.2µM* | 12µM* | -2% | -13
COc1ccc2[nH]c3c(c2c1)CCN1C(=O)N([C@@H](C)C(=O)NCCc2ccc(OC)c(OC)c2)C(=O)[C@]31C | 1% | 23µM* | 15µM* | -1% | -1
COc1ccc(-n2nc(C(=O)NCC(=O)N3CCN(c4ccc(F)cc4)CC3)c3ccccc3c2=O)c(OC)c1 | 9% | 21µM* | ? | 0% | -19
CS(=O)c1ccccc1-c1nc(-c2cccc(Cl)c2)no1 (stereo not given) | -12% | ? | 16µM* | -15% | -29
O=C1CC2c3ccccc3CCN2C(=O)CN1Cc1ccccc1 (stereo not given) | ? | -10% | -3% | 21% | 8
COCCN1CCN(C(=O)c2ccc3nc(Cc4ccc(OC)c(OC)c4)oc3c2)CC1 | 7.3µM* | 12µM* | 6.5µM* | -10% | i
Cc1ccc(-c2ccc(=O)n(CC(=O)NCCN(CC(C)C)CC(C)C)n2)cc1 | 17% | ? | -20% | 13% | -9
CCOC(=O)c1c(C)c(-c2ccccc2)n(CC(=O)Nc2ccc(OCC)cc2)c1C | . | -3% | -29% | . | .
CC(=O)c1ccc(Nc2nc3ccccc3nc2NS(=O)(=O)c2cccs2)cc1 | 0% | 15µM* | 9.2µM* | -2% | -1
C=C(C)COc1ccc(-c2n[nH]c(C)c2-c2ccc(OC)c(OC)c2)c(O)c1 | 4.1µM* | 3.7µM* | 2.6µM* | 1.5µM* | 4
Cc1ccc(-c2nc3cc(Br)cnc3nc2-c2ccc(C)cc2)cc1 | 13% | 15µM* | ? | -5% | 109
CCOC(=O)N1CCN(C2CCCN(C(=O)c3cccc(Cl)c3)C2)CC1 (stereo not given) | 0% | 0% | -1% | -10% | i
COc1ccc(Cl)cc1C(=O)Nc1cc(=O)n(C)c(=O)n1C | -7% | -13% | -5% | 0% | 14
